Consider 19 molecules from PubChem BioAssay (EPA / NIEHS).

Read-out in assay [1]: Human Leukocyte Antigen - DR isotype (HLADR), HLA-DRA (gene 3122)
The experiment in a line: BSK_BE3C_HLADR: BioMAP Diversity Plus: BE3C Assay for Human Leukocyte Antigen - DR isotype (HLADR) Biomarker Activity (AID 2283032). Particulars: primary human bronchial epithelial cells; actives raise or lower the signal. Put shortly:
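Human primary bronchial epithelial cells in the BE3C system were exposed to chemicals for 24 h, after which HLA-DR levels were quantified by ELISA. Activity was fitted bidirectionally, gain or loss of signal, against DMSO as negative control and baseline.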

Read-out in assay [2]: Vascular cell adhesion molecule 1 (VCAM1), VCAM1 (gene 7412)
Put plainly: BSK_4H_VCAM1: BioMAP Diversity Plus: 4H Assay for Vascular cell adhesion molecule 1 (VCAM1) Biomarker Activity (AID 2283033).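 As to outcome: cell-surface VCAM-1 protein measured by ELISA.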 Particulars: primary human endothelial cells (HUVEC); actives raise or lower the signal. Put shortly: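 Primary human umbilical vein endothelial cells were exposed to chemicals for 24 h, after which VCAM-1 was quantified by ELISA. Responses were fitted bidirectionally against DMSO as negative control and activity baseline.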

Read-out in assay [3]: Interferon-gamma inducible Protein 10 (IP10), CXCL10 (gene 3627)
Put plainly: BSK_BE3C_IP10: BioMAP Diversity Plus: BE3C Assay for Interferon-gamma inducible Protein 10 (IP10) Biomarker Activity (AID 2283034). Particulars: primary human bronchial epithelial cells; actives raise or lower the signal. Put shortly: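 Human primary bronchial epithelial cells were exposed to chemicals for 24 hours, after which IP-10 levels were measured by ELISA. Data were fitted bidirectionally against DMSO, which served as the negative control and activity baseline.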

Read-out in assay [4]: Monokine induced gamma interferon (MIG), CXCL9 (gene 4283)
Put plainly: BSK_BE3C_MIG: BioMAP Diversity Plus: BE3C Assay for Monokine induced gamma interferon (MIG) Biomarker Activity (AID 2283035).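 As to outcome: MIG protein measured by ELISA in BE3C cultures after 24 h of dosing.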 Particulars: primary human bronchial epithelial cells; actives raise or lower the signal. Put shortly: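 MIG level was determined by ELISA after 24 h chemical treatment of primary human bronchial epithelial cells. Values were fitted bidirectionally with DMSO as the negative control and activity baseline.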

Read-out in assay [5]: Transforming growth factor beta 1 (TGFb1), TGFB1 (gene 7040)
The experiment in a line: BSK_BE3C_TGFb1: BioMAP Diversity Plus: BE3C Assay for Transforming growth factor beta 1 (TGFb1) Biomarker Activity (AID 2283036). The note with it: primary human bronchial epithelial cells; actives raise or lower the signal. Put shortly: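 Human primary bronchial epithelial cells (BE3C system) were dosed with chemical and TGF-b1 levels measured by ELISA at 24 h. Activity was fitted bidirectionally relative to DMSO negative control as baseline.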

Read-out in assay [6]: Plasminogen activator inhibitor-1 (PAI1), SERPINE1 (gene 5054)
The experiment in a line: BSK_BE3C_PAI1: BioMAP Diversity Plus: BE3C Assay for Plasminogen activator inhibitor-1 (PAI1) Biomarker Activity (AID 2283037). Particulars: primary human bronchial epithelial cells; actives raise or lower the signal. Put shortly: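 Human primary bronchial epithelial cells were exposed to chemical for 24 h, then PAI-1 was quantified by ELISA. Activity was fitted bidirectionally relative to the DMSO negative control baseline.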

Read-out in assay [7]: Urokinase-type plasminogen activator receptor (uPAR), PLAUR (gene 5329)
Put plainly: BSK_BE3C_uPAR: BioMAP Diversity Plus: BE3C Assay for Urokinase-type plasminogen activator receptor (uPAR) Biomarker Activity (AID 2283039).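 As to outcome: cells exposed to compound for one day before measurement.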 Particulars: primary human bronchial epithelial cells; actives raise or lower the signal. Put shortly:
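Primary human bronchial epithelial cells were dosed with chemical and harvested 24 h later; uPAR was quantified by ELISA. Activity was fitted bidirectionally against DMSO as negative control and baseline.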

Read-out in assay [8]: Interleukin-6 (IL6), IL6 (gene 3569)
The experiment in a line: BSK_CASM3C_IL6: BioMAP Diversity Plus: CASM3C Assay for Interleukin-6 (IL6) Biomarker Activity for (AID 2283040). The note with it: primary human coronary artery smooth muscle cells; actives raise or lower the signal.

Read-out in assay [9]: Tissue plasminogen activator (tPA), PLAT (gene 5327)
Put plainly: BSK_BE3C_tPA: BioMAP Diversity Plus: BE3C Assay for Tissue plasminogen activator (tPA) Biomarker Activity (AID 2283041).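 As to outcome: tPA level quantified by ELISA one day after compound addition.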 Particulars: primary human bronchial epithelial cells; actives raise or lower the signal. Put shortly: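 Human primary bronchial epithelial cells were dosed with chemical and tPA biomarker levels measured by ELISA 24 hours later. Activity was fitted bidirectionally against DMSO as negative control and baseline.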

Read-out in assay [10]: urokinase plasminogen activator (uPA), PLAU (gene 5328)
Put plainly: BSK_BE3C_uPA: BioMAP Diversity Plus: BE3C Assay for urokinase plasminogen activator (uPA) Biomarker Activity (AID 2283038).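 As to outcome: uPA protein level quantified by ELISA in cell cultures; uPA read one day after compound addition.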 Particulars: primary human bronchial epithelial cells; actives raise or lower the signal. Put shortly: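 Human primary bronchial epithelial cells were exposed to chemical for 24 h, then uPA levels were measured by ELISA. Responses were fitted bidirectionally against DMSO as negative control and baseline. Parallel SRB staining of total protein gauged overt cytotoxicity.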

The structures appear in SMILES notation. Values joined by “and” are separate entries in the source; they are usually repeats but may differ in a detail not shown here. Equal values may be shown once. A structure can be active in one record and inactive in another. Active and inactive are the calls of the source. The calls were made as follows: active = hit-call score of the fitted dose curve at least 0.9, where 1 is the maximum; inactive = score below 0.9.

On to `CCCCC(CC)CN1C(=O)C2C3C=CC(C3)C2C1=O` (stereo unspecified), for which the half-maximal activity concentration (AC50) in assay [1] is 15.7 µM (active); in assay [3] it was 18.2 µM (active); in assay [6], 28.1 µM (active). Moreover, the outcome in [2], in [4], in [5], in assay [7], in assay [8] and in [9] was inactive.

Consider `CCNc1nc(N)nc(Cl)n1`, for which the outcome in assay [1], in assay [2], in [3], in [4], in assay [5] and in [6] was inactive. Besides, the outcome in assay [7], in assay [8] and in assay [9] was inactive. For the same molecule, the half-maximal activity concentration (AC50) in assay [10] was 10.9 µM (active).

For the molecule `COc1c(Cl)ccc(Cl)c1C(=O)O`, the outcome in assay [1], in [2], in assay [3], in assay [4], in assay [5] and in [6] was inactive. The result in assay [7], in assay [8] and in assay [9] was inactive.

As to `OB(O)O`, the result in assay [1], in [2], in assay [3], in [4], in assay [5] and in assay [6] was inactive. In addition, the result in assay [10], in [7], in assay [8] and in assay [9] was inactive.

`O=C(O)C1(C(=O)Nc2ccc(Cl)cc2Cl)CC1`: the figures for the AC50 in assay [1] and in assay [3] were 10.7 µM (active) and 23.8 µM (active), respectively. Moreover, the result in assay [2], in assay [4], in [5], in assay [6], in [10] and in [7] was inactive. Further, the result in assay [8] and in assay [9] was inactive.

Turning to `CCCOC(=O)NCCCN(C)C`, the values for the AC50 in assay [1] and in assay [7] were 4.29 µM (active) and 148 nM (active), respectively. In addition, the outcome in assay [2], in assay [3], in [4], in [5], in [6] and in assay [10] was inactive. For the same molecule, the outcome in assay [8] and in [9] was inactive.

For `CCCCOCCOCCOCc1cc2c(cc1CCC)OCO2`, the outcome in assay [1], in [2], in assay [3], in assay [4], in assay [5] and in assay [6] was inactive. In addition, the outcome in assay [10], in [7], in assay [8] and in assay [9] was inactive.

Regarding `S=C([S-])NCCNC(=S)[S-].[Mn+2]`, the concentration at half-maximal activity (AC50) is 30.5 µM (active) in assay [1] and 12.2 µM (active) in [8]. Besides, the result in [2], in assay [3], in [4], in assay [5], in assay [6] and in [10] was inactive. Further, the result in assay [7] and in assay [9] was inactive.

With `COC(=O)c1ccc(CNS(C)(=O)=O)cc1S(=O)(=O)NC(=O)Nc1nc(OC)cc(OC)n1`, the outcome in [1], in [2], in [3], in assay [4], in assay [5] and in assay [6] was inactive. Further, the outcome in [10], in [7], in [8] and in assay [9] was inactive.

For `N#CSCSc1nc2ccccc2s1`, the AC50 is 6.17 µM (active) and 12.1 µM (active) in [1]; 5.21 µM (active) and 12.8 µM (active) in assay [2]; 9.03 µM (active) and 11.8 µM (active) in assay [3]; 9.86 µM (active) and 12.2 µM (active) in assay [4]; 11.2 µM (active) in assay [5]; 4.99 µM (active) and 11.8 µM (active) in assay [6]. Also, the half-maximal activity concentration (AC50) in assay [10] is 6.61 µM (active) and 12.1 µM (active); in assay [7] it was 5.42 µM (active) and 11.5 µM (active); in assay [8], 8.6 µM (active) and 36.5 µM (active); in [9], 5.25 µM (active). Moreover, the outcome in assay [5] and in assay [9] was inactive.

In the case of `CN(C)C(=O)Nc1ccc(Cl)c(Cl)c1`, the outcome in assay [1], in assay [2], in assay [3], in assay [4], in assay [5] and in assay [6] was inactive. Moreover, the result in [10], in assay [7], in assay [8] and in assay [9] was inactive.

Consider `CCCCOC(=O)[C@@H](C)Oc1ccc(Oc2ccc(C(F)(F)F)cn2)cc1`, for which the result in [1], in assay [2], in [3], in assay [4], in assay [5] and in assay [6] was inactive. The outcome in assay [7], in [8] and in assay [9] was inactive.

As for `COC(=O)c1c(Cl)nn(C)c1S(=O)(=O)NC(=O)Nc1nc(OC)cc(OC)n1`, the result in [1], in assay [2], in assay [3], in assay [4], in assay [5] and in assay [6] was inactive. Further, the outcome in assay [7], in assay [8] and in assay [9] was inactive.

On to `CCN(CC)C(=O)c1cccc(C)c1`, for which the result in assay [1], in [2], in assay [3], in assay [4], in [5] and in [6] was inactive. Also, the outcome in [10], in [7], in assay [8] and in assay [9] was inactive.

In the case of `CC(C)(c1ccc(O)cc1)c1ccc(O)cc1`, the outcome in [1], in assay [2], in assay [3], in assay [4], in assay [5] and in [6] was inactive. The outcome in assay [10], in [7], in assay [8] and in [9] was inactive. In addition, the AC50 in assay [2] is 7.53 µM (active); in [3] it was 9.06 µM (active); in assay [6], 24.3 µM (active); in assay [9] it was 8.08 µM (active).

Consider `C#C[C@]1(O)CC[C@H]2[C@@H]3CCC4=CC(=O)CC[C@@H]4[C@H]3CC[C@@]21CC`, for which the outcome in [1], in [2], in assay [3], in assay [4], in assay [5] and in assay [6] was inactive. Besides, the result in assay [10], in [7], in assay [8] and in [9] was inactive.

As for `CC(=O)S[C@@H]1CC2=CC(=O)CC[C@]2(C)[C@H]2CC[C@@]3(C)[C@@H](CC[C@@]34CCC(=O)O4)[C@H]12`, the result in assay [1], in [4], in [5], in [6], in assay [7] and in [8] was inactive. Also, the result in assay [9] was inactive. The concentration at half-maximal activity (AC50) in assay [2] is 34.3 µM (active); in assay [3], 30.9 µM (active).

As to `CSC(=O)c1cccc2nnsc12`, the result in assay [1], in assay [2], in assay [3], in assay [4], in assay [5] and in [6] was inactive. Moreover, the result in assay [10], in [7], in [8] and in assay [9] was inactive.

`CCCCOC(=O)C(C)Oc1ccc(Oc2ccc(C(F)(F)F)cn2)cc1` (stereo unspecified): the result in assay [1], in assay [2], in assay [3], in assay [4], in assay [5] and in assay [6] was inactive. The result in assay [10], in [7], in [8] and in assay [9] was inactive.

In general, AC50 refers to the concentration at which the activity in the assay is half-maximal.
